The list is not random: actives were taken first. Their share in the collection is about 6%.
D3 antag: qHTS of D3 Dopamine Receptor Antagonist: qHTS; D(3) dopamine receptor (Homo sapiens), P35462; D3R cells, DiscoveRx beta-arrestin luminescence, antagonist mode; active compounds read low; max response, negative = inhibition, %; actives 2.5% (n = 360,000); AID 652054, 2013; in the data active means max response below about -50%; inconclusive means no clear call, values can overlap the other calls
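Cells plated overnight at 1500 cells/well, then exposed to library compounds with dopamine controls for 90 minutes at 37 degrees C. DiscoveRx reagent added for 30–60 minutes at room temperature; luminescence read, quantitative HTS format.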
DRD3 agonist: qHTS of D3 Dopamine Receptor Agonist: qHTS; D(3) dopamine receptor (Homo sapiens), P35462; D3R DiscoveRx beta-arrestin cells, luminescence, 90 min; max activation, %; actives 0.58% (n = 410,000); AID 652048, 2013; in the data active means max activation above about 30%
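Agonist mode: compounds and dopamine controls were applied to plated cells for 90 min at 37 degrees C after an overnight attachment at 1500 cells/well. Luminescent read-out followed 30 - 60 minutes at room temperature with DiscoveRx detection reagent.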
BCR signal inh: qHTS Assay to Find Inhibitors of Chronic Active B-Cell Receptor Signaling | ABC-DLBCL IkBa-CBG/CBR reporter, luminescence ratio, 4 h | Potency, µM (series often up to 46.1 µM), actives largely listed as inhibitors | actives 0.05% (n = 340,000) | AID 493014, 2011; active means well fitted inhibition curve with a large enough effect in the signal ratio, with a control signal flat, not every such curve was filed as active; inconclusive means small, poorly fitted or top-dose-only effect, or effect the other way, or a change in a side signal; the % refers to the signal ratio
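TMD8 human ABC-DLBCL cells with doxycycline-inducible IκBα–green luciferase fusion and unfused red luciferase, in 0.5% FBS medium; compounds up to 46 uM, 4 h at 37C. Green/red luminescence ratio, filter-overlap corrected, fitted to concentration-response curves.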
D1 agonist: Allosteric Agonists of the Human D1 Dopamine Receptor: qHTS; D(1A) dopamine receptor (Homo sapiens), P21728; HEK293 T-REx D1 cells, calcium flux, agonist mode; activation, % at 2 µM; actives 1% (n = 360,000); AID 504660, 2011; in the data active means activation above about 30%
Target sequence (P21728 whole entry, looked up): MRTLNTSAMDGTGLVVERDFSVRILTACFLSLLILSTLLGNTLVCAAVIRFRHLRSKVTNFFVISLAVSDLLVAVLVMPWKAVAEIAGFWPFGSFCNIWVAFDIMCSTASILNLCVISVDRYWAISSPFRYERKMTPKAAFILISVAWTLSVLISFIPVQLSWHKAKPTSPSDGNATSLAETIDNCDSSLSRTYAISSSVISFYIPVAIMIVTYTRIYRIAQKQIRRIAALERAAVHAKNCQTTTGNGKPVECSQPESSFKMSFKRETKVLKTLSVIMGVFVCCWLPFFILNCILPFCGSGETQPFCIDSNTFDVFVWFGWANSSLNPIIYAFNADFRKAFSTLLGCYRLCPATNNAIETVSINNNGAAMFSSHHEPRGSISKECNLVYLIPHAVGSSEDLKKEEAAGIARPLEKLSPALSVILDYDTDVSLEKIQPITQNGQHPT
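Inducible HEK293 T-REx D1 cells, force-coupled to calcium signalling, were plated at 4000 cells/well with tetracycline and held overnight at 30 C. After no-wash calcium dye loading, compound-evoked calcium rise over 180 s flagged agonists.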
D1 potentiator: Potentiators of Human D1 Dopamine Receptor: qHTS; D(1A) dopamine receptor (Homo sapiens), P21728; HEK293 TREx D1 cells, calcium flux, dopamine EC20 potentiation; potentiation, % at 10 µM; actives 0.036% (n = 360,000); AID 504651, 2011; in the data active means potentiation above about 30%
D1 antag: Antagonist of Human D 1 Dopamine Receptor: qHTS; actives 3.2% (n = 360,000); AID 504652, 2011; HEK293 TREx D1 cells, calcium flux, dopamine EC80; active compounds read low; activity change, negative = inhibition, % at 10 µM; D(1A) dopamine receptor (Homo sapiens), P21728; in the data active means activity change below about -30%
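Allosteric or orthosteric antagonism assessed as attenuation of the calcium response to EC80 dopamine, added 180 s after compound, in induced HEK293 Trex D1 cells loaded with no-wash calcium dye.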
Large screens that a line does not name were inactive; ! = a repeat was not active.

COc1cccc(NC(=O)CCN2CCN(c3ccccc3F)CC2)c1	D3 antag inconclusive, DRD3 agonist 39
COC(=O)c1ccc(C23CC4(C2)[C@H](CN(C)[C@@H]4c2ccccc2)C3c2ccc(C(F)(F)F)cc2)cc1 (some centres not stated)	D1 antag -52
O=C(C(=NNc1ccccc1)C(=S)Nc1ccccc1)c1ccccc1	none (no result: BCR signal inh, D1 agonist, D1 potentiator, D1 antag)
CCNC(=O)C1CCCN(C(=O)c2cc(F)cc(F)c2)CC1 (configuration not stated)	none (no result: BCR signal inh, D1 agonist, D1 potentiator, D1 antag)
C/C(=C1/C(=O)N(c2ccc([N+](=O)[O-])cc2)N=C1c1ccccc1)N(C)C	BCR signal inh inconclusive, D1 agonist 34 (no result: D3 antag, DRD3 agonist)
CCn1c(Cc2ccccc2)nnc1SCC(=O)Nc1ccc2c(c1)OCCO2	DRD3 agonist 35
COC(=O)c1ccc(NC(=O)CN2CCN(c3ccccc3)CC2)cc1	DRD3 agonist 33
COc1ccc(NC(=O)CCNS(=O)(=O)c2cccc3nonc23)cc1Cl	none (no result: D1 potentiator)
CC(C)NC(=O)C1(C)CCN1C(=O)C(c1ccccc1)c1ccccc1 (configuration not stated)	none (no result: BCR signal inh, D1 agonist, D1 potentiator, D1 antag)
CCSc1nnc(NC(=O)Cc2ccc(OC)cc2)s1	D1 antag -47
CSc1nnc2c3ccccc3n(CCc3ccccc3)c2n1	BCR signal inh inconclusive
CC(NS(=O)(=O)c1ccc(Br)cc1)C(c1cccs1)N1CCN(C)CC1 (configuration not stated)	D3 antag -52
Cc1cc2oc(=O)c(CC(=O)O)c(C)c2c2occ(-c3ccc(F)cc3)c12	none (no result: D3 antag, BCR signal inh)
Cc1cccc(N2CCN(Cc3nnc(-c4cccc(Br)c4)o3)CC2)c1C	none (no result: D3 antag, BCR signal inh)
O=C(c1ccc(-c2ccccc2)cc1)N1CCN(Cc2ccccn2)CC1	BCR signal inh inconclusive, D1 antag -31.5
Cc1nc2ccc(C(=O)NC(C)(C)C)cn2c1N(C)C(=O)CCc1ccccc1	none (no result: BCR signal inh, D1 agonist, D1 potentiator, D1 antag)
CC1CCN(CCNC(=O)CN(C)S(=O)(=O)c2cccc3nsnc23)CC1	D1 antag -31
CCN(CC)c1ccc2ccc(=O)oc2c1	none
CCc1ccc(C(=O)c2cn(CC(=O)Nc3cc(OC)ccc3OC)c3nc(C)ccc3c2=O)cc1	D1 antag -49 (no result: D3 antag, BCR signal inh)
CCOC(=O)N1CCN(C(=O)c2ccc3c(=O)n(Cc4ccc(Cl)cc4)c(=S)[nH]c3c2)CC1	none
CN1CCN(/N=C/c2nc(-c3ccc(Cl)cc3)n3ccccc23)CC1	D1 antag -61.4
CCn1c(=O)cc(OCC(=O)NCc2ccccc2OC)c2ccccc21	none (no result: D3 antag, BCR signal inh)
Cc1ccc(NC(=O)Cc2ccc([N+](=O)[O-])cc2)c(Br)c1	BCR signal inh inconclusive, D1 antag -45
O=C1Nc2c(Br)cccc2C1=O	D3 antag -94, BCR signal inh inconclusive (no result: D1 agonist, D1 potentiator, D1 antag)
O=C(CCNS(=O)(=O)c1cccc2nonc12)Nc1ccc(F)cc1	none (no result: D3 antag, BCR signal inh)
COc1cccc(-c2noc(CCC(=O)N3CCN(c4cc(C)ccc4C)CC3)n2)c1	none (no result: D1 agonist, D1 potentiator, D1 antag)
COC(=O)C[C@@H]1C=C[C@H](NC(=O)Cc2ccccn2)[C@@H](CO)O1	DRD3 agonist 30 (no result: BCR signal inh, D1 agonist, D1 potentiator, D1 antag)
COCCNC(=O)C1(C)CCN(C(=O)c2cccnc2Oc2ccccc2)C1 (configuration not stated)	none (no result: BCR signal inh, D1 agonist, D1 potentiator, D1 antag)
CCCn1c(SCC(=O)N(C)C2CCCCC2)n[nH]c1=O	none (no result: BCR signal inh, D1 agonist, D1 potentiator, D1 antag)
O=S(=O)(c1ccc(Cl)cc1)c1nc(-c2cccc(Br)c2)oc1NCc1ccccc1	none (no result: D3 antag, BCR signal inh)
Cc1ccccc1N1CCN(C2CCCN(C(=O)c3cc(CC(C)C)nn3C)C2)CC1 (configuration not stated)	D1 antag -31.8
Cc1ccc(CC(=O)Nc2c(C(=O)N3CCN(c4ccccc4)CC3)oc3ccccc23)cc1	none (no result: D3 antag, BCR signal inh)
O=C(Nc1cccc(C(F)(F)F)c1)c1cc2nc(-c3ccc4c(c3)OCO4)cc(C(F)(F)F)n2n1	none (no result: D3 antag, BCR signal inh)
Fc1ccc(C2=NN(c3ccccc3)C(c3ccco3)C2)cc1 (configuration not stated)	BCR signal inh inconclusive
O=C(NCc1ccco1)c1ccccc1NS(=O)(=O)c1ccc(Cl)s1	D3 antag inconclusive (no result: D1 antag)
CCc1ccccc1NC(=O)C1CCCN(c2nn3c(=O)cc(C)nc3s2)C1 (configuration not stated)	none
Cc1cc([N+](=O)[O-])ccc1NCc1ccccc1	D1 antag -32
COc1cccc(N=C2NC(=O)/C(=C/c3cc([N+](=O)[O-])ccc3O)S2)c1	D1 agonist 83
CCn1c(=O)c2sccc2n2c(CCC(=O)Nc3ccc(F)cc3)nnc12	none (no result: D3 antag, BCR signal inh)
CCCC(=O)N(Cc1cc2cc(OC)ccc2[nH]c1=O)c1ccc(OC)cc1	none (no result: BCR signal inh, D1 agonist, D1 potentiator, D1 antag)
COc1ccc(S(=O)(=O)N(CC(=O)NCCSc2ccc(C)cc2)c2ccc(C)cc2)cc1	D1 agonist 55.9 (no result: D3 antag, BCR signal inh)
CSc1ccc(OC2CCN(Cc3ccccc3)CC2)cc1	D3 antag -51
OC(COCc1ccc(Cl)cc1)CN1CCN(c2ccccn2)CC1 (configuration not stated)	DRD3 agonist 59.0, BCR signal inh inconclusive
CCOC(=O)C(Cc1ccccc1)C(=O)Nc1ccc(NC(=O)C(Cc2ccccc2)C(=O)OCC)cc1 (configuration not stated)	none
CCc1cccc(CC)c1NC(=O)CN1CCN(c2ccccc2)CC1	D3 antag -76
O=[N+]([O-])c1ccc(CN2CCN(c3ccc(Cl)cc3)CC2)o1	D1 antag -32
O=C1CN(C(=O)COc2ccc(Cl)cc2)C(c2ccccc2)c2cc(Br)ccc2N1 (configuration not stated)	none (no result: D3 antag, BCR signal inh)
CN1CCN(C(=O)CC23CC4CC(CC(C4)C2)C3)CC1	D3 antag -78.0
CC(C)(C)c1ccc(S(=O)(=O)/N=C2\C=C(NS(=O)(=O)c3ccccc3)C(=O)c3ccccc32)cc1	D3 antag inconclusive, BCR signal inh inconclusive
O=[N+]([O-])c1ccc(Cl)c(/C=N/N2CCN(Cc3ccccc3)CC2)c1	none
COc1ccc(S(=O)(=O)N(C)C[C@@H]2OCc3cn(nn3)CCCC(=O)N([C@H](C)CO)C[C@H]2C)cc1	none (no result: BCR signal inh, D1 agonist, D1 potentiator, D1 antag)
COC(=O)c1ccccc1NC(=O)CCS(=O)(=O)c1ccc(Br)s1	D3 antag -52, BCR signal inh inconclusive
Cc1nc2ccc(NC(=O)c3ccc(Br)o3)cc2s1	BCR signal inh inconclusive, D1 antag -31
CC(=O)c1cc(-c2ccccc2)n(CC(=O)NCc2ccccc2C)c1C	none (no result: D3 antag, BCR signal inh)
